Over roughly 33,000 sequences, “E-score (-0.5 to 0.5)” has its median near -0.0014; the highest 2% begin near 0.25. This excerpt belongs to a sample that is enriched for the highest values.
What follows are sequences tested against T1, Cad1 (UniProt P24813) (assay: PBM E-score (8-mer binding enrichment) (E-score (-0.5 to 0.5)); higher = stronger / more preferred TF binding). Conditions: protein concentration: 100 nM; construct: GST-full length.
T1 sequence: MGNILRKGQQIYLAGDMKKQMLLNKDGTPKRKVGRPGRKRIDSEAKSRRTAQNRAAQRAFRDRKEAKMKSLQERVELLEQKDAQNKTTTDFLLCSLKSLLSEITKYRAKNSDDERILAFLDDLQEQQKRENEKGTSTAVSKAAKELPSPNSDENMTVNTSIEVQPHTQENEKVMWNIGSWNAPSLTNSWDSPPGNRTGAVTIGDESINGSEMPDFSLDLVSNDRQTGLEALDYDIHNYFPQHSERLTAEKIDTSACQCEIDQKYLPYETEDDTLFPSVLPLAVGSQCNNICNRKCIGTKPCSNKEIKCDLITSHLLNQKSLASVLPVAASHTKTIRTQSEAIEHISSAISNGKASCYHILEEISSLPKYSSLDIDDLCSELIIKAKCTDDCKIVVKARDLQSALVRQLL
How it was run: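 For each ungapped eight-base word taken together with its reverse complement, the Universal PBM Analysis Suite assigned an E-score. Binding data came from GST-tagged yeast transcription factors, applied at about 100-200 nM, on universal all-10-mer Agilent arrays made double-stranded by primer extension. Fluorescent anti-GST marked bound protein, and scans were normalised with masliner.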

| Sequence | PBM E-score |
| --- | --- |
| ATACCATA | 0.27 |
| GGCTCCAC | -0.182 |
| AAAATGGG | -0.157 |
| GTTAATAA | 0.249 |
| CTTATCAA | 0.256 |
| TATATATA | 0.377 |
| TATTAGAA | 0.24 |
| AAATTAAA | 0.257 |
| CTAGGTGC | -0.221 |
| CTTTGTCC | 0.058 |
| ATTCCCTG | 0.117 |
| CCAGCTAA | -0.0477 |
| CGCGCTAC | 0.26 |
| CCGAAGAG | -0.0285 |
| TAAAAGAA | 0.0891 |
| ACCGCGGA | 0.207 |
| CCTAGATA | -0.0467 |
| TCGATTAA | 0.301 |
| AGAGAGAA | -0.0532 |
| ATATATTA | 0.368 |
| CATGCGCA | 0.116 |
| AATCGCAT | 0.0873 |
| GCATCATA | 0.296 |
| CGAGACCA | -0.0428 |
| AAAGATAC | -0.051 |

| Sequence | PBM E-score |
| --- | --- |
| AATTAGAC | 0.0936 |
| ACCAACGT | 0.0535 |
| GACCTCCC | -0.247 |
| AGAATTAG | 0.00824 |
| CAAACACG | 0.126 |
| CATTGTAC | 0.0995 |
| GGACAGAA | 0.0717 |
| TGACATAA | 0.266 |
| ACTCGCGG | 0.0242 |
| CAACGTTG | 0.263 |
| ATGGCCAG | 0.273 |
| ATCAAGCC | -0.0325 |
| CCAGCCCG | -0.102 |
| ATAAATAA | 0.239 |
| AACCTGCG | -0.142 |
| CCATTGTC | 0.00119 |
| GTTACGTA | 0.0792 |
| CAGGGTCC | -0.134 |
| TAATATCA | 0.167 |
| CGTCGCGA | 0.111 |
| AAGACAAC | 0.336 |
| ACGGCGCC | 0.139 |
| AGAAATTA | 0.296 |
| ATTAATGC | 0.167 |
| AAAAGAAG | 0.0683 |

| Sequence | PBM E-score |
| --- | --- |
| CGAACTGA | -0.17 |
| ATCGCGAG | 0.264 |
| ATGGGACC | -0.00547 |
| ATTTGCAA | 0.277 |
| CTTGGCTA | 0.134 |
| AAGAATGC | 0.0333 |
| GAACATAA | 0.111 |
| ATACCTAA | 0.227 |
| ATTAGATC | 0.03 |
| CATATTTA | 0.232 |
| AATCGACC | -0.051 |
| CACCGTGG | -0.018 |
| ATAATCAG | 0.225 |
| CGGCTTTA | -0.151 |
| AGAGCTTC | -0.181 |
| GCTTACCA | 0.255 |
| ACGCTCCA | 0.0354 |
| CGCTGACG | 0.0393 |
| GCCACAGC | -0.115 |
| AAGCGCTA | 0.107 |
| CAATACCG | -0.0276 |
| ATTCCCGG | 0.296 |
| CTTCACGA | -0.199 |
| ACACTAAA | 0.144 |
| ACCAATAG | -0.201 |

| Sequence | PBM E-score |
| --- | --- |
| GATTGCAA | 0.117 |
| CTGATTTC | 0.182 |
| ACAGTCCC | -0.188 |
| ATTTAATC | 0.285 |
| ACGGAAAA | 0.24 |
| ATGTCACC | 0.0545 |
| AGGACGCG | -0.00704 |
| TATTACAA | 0.152 |
| CTAATCAA | 0.238 |
| CATTACTC | 0.0943 |
| GACTGCGC | -0.0924 |
| ATAAACAC | 0.15 |
| AATTAGTG | 0.316 |
| GATACACC | 0.257 |
| AATTGATA | 0.206 |
| GTCAGACA | 0.116 |
| CATCAAGA | 0.0115 |
| ATACTTAC | 0.0308 |
| CTCAATTC | 0.066 |
| AGAACCAA | -0.131 |
| GGAATTAC | 0.21 |
| ACTTAGTA | 0.213 |
| CTTAGTCC | -0.0572 |
| CAGTATCA | 0.0166 |
| TCAGAAAA | -0.145 |

| Sequence | PBM E-score |
| --- | --- |
| GGCCAATA | 0.0295 |
| GCTTAGCC | -0.148 |
| ATCCGGAC | 0.131 |
| TCCGGGCA | 0.00134 |
| ATTGCCTG | 0.0283 |
| AATGCGCA | 0.342 |
| CCCAGATA | -0.0901 |
| GCATAAGC | 0.254 |
| ATTACTCG | 0.221 |
| ATTACAAG | 0.0206 |
| TCGGTACA | -0.0456 |
| TCCTCAAA | -0.166 |
| CGACCGAG | -0.0641 |
| GGGCCTTA | -0.0621 |
| GCGGAGAC | 0.267 |
| AATTTTAT | 0.295 |
| AATAAAAG | 0.0174 |
| GTGACTGA | 0.157 |
| TACTGCGA | 0.0327 |
| CCGTTGGA | -0.182 |
| AGGATTAT | -0.0734 |
| TCCGGAAA | 0.252 |
| ATGCCGTC | -0.0686 |
| CATAATTC | 0.0611 |
| CAAAGAGA | -0.113 |

| Sequence | PBM E-score |
| --- | --- |
| ACACAGCG | 0.251 |
| GCGCATTA | 0.265 |
| TGTACCAA | -0.0377 |
| ACAATAGT | 0.109 |
| GGGATGCA | -0.167 |
| AGCTACTA | 0.0659 |
| CATCGCTC | -0.187 |
| CTTAACTC | 0.0365 |
| TGTAGAAA | -0.18 |
| TATAGTAA | 0.294 |
| AGTAGATC | -0.191 |
| AATAACGG | 0.253 |
| ACCAAAAA | 0.278 |
| CAAGCACA | -0.0831 |
| ACATACGA | 0.117 |
| CAACGCGC | 0.311 |
| AAGCCCTT | -0.0922 |
| CAATAATA | 0.208 |
| CGATTGCC | 0.0433 |
| ATTTTTCC | 0.0266 |
| CTCAGGCA | 0.034 |
| CGATCCGC | 0.163 |
| ACAAAGTG | 0.0733 |
| CGATCGAC | 0.272 |
| AAGGGACG | -0.195 |

| Sequence | PBM E-score |
| --- | --- |
| CAAGGGAC | -0.0828 |
| AACGAACA | 0.269 |
| CATAGTAA | 0.141 |
| CTTCCGGA | 0.0325 |
| CCGATTGA | 0.144 |
| AGTACCTG | -0.0799 |
| CTCACCGA | -0.12 |
| GGGCATTA | -0.152 |
| AGTTTTGG | 0.127 |
| CTTAATCA | 0.141 |
| ACGTACTC | -0.0542 |
| CCCCCTGA | -0.414 |
| ATTCACGC | 0.0118 |
| GCCCTCCC | -0.19 |
| ACGGTACA | 0.0323 |
| CAAAAGAC | -0.00184 |
| ATAGTAAA | 0.225 |
| AAGTTGGT | 0.252 |
| CGCGCGCA | 0.242 |
| AATCATAC | 0.0986 |
| ATATCAAA | 0.0329 |
| AGGCTACT | -0.196 |
| CCCGCTCC | -0.37 |
